# Values joined by “and” are separate entries in the source; they are usually repeats but may differ in a detail not shown here. Equal values may be shown once. Where a name gives a salt, the structure may show the parent alone. Screen size: about 5,800 compounds; about 620 (11%) showed activity.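 Rule for the calls: active = score above a cut-off or among the top three wells of a plate; in these data no inactive exceeds 0.85.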 For the sample, actives were picked, then their nearest neighbours and some compounds at random.
# System: primary human hepatic stellate cells (donor 1)
# Test: scaled lipid accumulation score (0 = DMSO-like, 1 = nortriptyline-like); higher = stronger HSC inactivation (lipid re-accumulation), active = hit call of the paper
# Settings: 48 h
# [1] = library stock concentration: 10 mM
# [2] = library stock concentration: 1 mM
# [3] = library stock concentration: 3.33 mM
# [4] = library stock concentration: 80 uM
# [5] = library stock concentration: 400 uM
# [6] = library stock concentration: 2 mM
smiles,measurement,setting,value
CC(C)C[C@@H]1NC(=O)[C@H](CCCN)NC(=O)[C@H](C(C)C)NC(=O)[C@H](Cc2ccc(O)cc2)N[C@@H](CCC(=O)O)C(=O)N[C@@H](CC(N)=O)C(=O)[C@@H](Cc2ccccc2)NC(=O)[C@H](Cc2ccccc2)NC(=O)[C@@H]2CCCN2C(=O)[C@@H](Cc2ccccc2)NC1=O [Tyrothricin],scaled lipid accumulation score,library stock concentration: 1.6 mM,≤ 0 (inactive)
same,scaled lipid accumulation score,[1],≤ 0 (inactive)
COC(=O)CCCCCCC1C(O)CC(O)C1CCC(O)CSc1ccccc1F (centres undefined),scaled lipid accumulation score,[2],≤ 0 (inactive)
CC(=O)O/N=C1\C(=O)N(Cc2cc(Cl)ccc2Cl)c2ccc(Cl)cc21,scaled lipid accumulation score,[3],≤ -0.009 (inactive)
same,scaled lipid accumulation score,[1],≤ 0 (inactive)
NC(C(=O)O)c1cc(O)cc(O)c1 (racemic),scaled lipid accumulation score,[1],0.017 (inactive)
C[C@H](O)[C@H](O)[C@@H](O)[C@@H](O)C=O [L-(+)-Rhamnose Monohydrate],scaled lipid accumulation score,[3],≤ 0 (inactive)
same,scaled lipid accumulation score,[1],≤ 0 (inactive)
CC(C)Nc1cccnc1N1CCN(C(=O)c2cc3cc(NS(C)(=O)=O)ccc3[nH]2)CC1 [Delavirdine mesylate],scaled lipid accumulation score,library stock concentration: 4.4 mM,≤ -0.006 (inactive)
COc1cc(Nc2ncc(F)c(Nc3ccc4c(n3)NC(=O)C(C)(C)O4)n2)cc(OC)c1OC [listing 1 of 2 here],scaled lipid accumulation score,[4],≤ 0 (inactive)
same,scaled lipid accumulation score,[5],0.072 (inactive)
same,scaled lipid accumulation score,[6],0.159 (inactive)
same,scaled lipid accumulation score,[3],0.03 (inactive)
COc1cc(Nc2ncc(F)c(Nc3ccc4c(n3)N(COP(=O)(O)O)C(=O)C(C)(C)O4)n2)cc(OC)c1OC [Fostamatinib (R788)] [listing 1 of 2 here],scaled lipid accumulation score,[3],0.198 (inactive)
C=CC(=O)Nc1cccc(Nc2nc(Nc3ccc(OCCOC)cc3)ncc2F)c1 [Spebrutinib],scaled lipid accumulation score,[4],≤ -0.001 (inactive)
same,scaled lipid accumulation score,[5],≤ -0.001 (inactive)
same,scaled lipid accumulation score,[6],≤ -0.001 (inactive)
same,scaled lipid accumulation score,[1],0.202 (inactive)
COc1cc(Nc2ncc(F)c(Nc3ccc4c(n3)NC(=O)C(C)(C)O4)n2)cc(OC)c1OC [listing 2 of 2 here],scaled lipid accumulation score,[1],1.06 (active)
C=CC(=O)Nc1cccc(Nc2nc(Nc3ccc(OCCOC)cc3)ncc2F)c1,scaled lipid accumulation score,[3],≤ -0.009 (inactive)
same,scaled lipid accumulation score,[1],0.576 (inactive)
COc1cc(Nc2ncc3ccn(-c4cccc(CCC#N)c4)c3n2)cc(OC)c1OC [Keratinocyte Differentiation Inducer],scaled lipid accumulation score,[3],0.501 (inactive) and ≤ 0 (inactive)
COc1cc(Nc2ncc(F)c(Nc3ccc4c(n3)NC(=O)C(C)(C)O4)n2)cc(OC)c1OC [R406 (free base)],scaled lipid accumulation score,[3],0.918 (active)
same,scaled lipid accumulation score,[1],1.16 (active)
COc1cc(Nc2ncc(F)c(Nc3ccc4c(n3)NC(=O)C(C)(C)O4)n2)cc(OC)c1OC.O=S(=O)(O)c1ccccc1,scaled lipid accumulation score,[1],0.882 (active)
COc1cc(Nc2ncc3c(n2)-c2ccc(Cl)cc2C(c2c(F)cccc2OC)=NC3)ccc1C(=O)O [Alisertib (MLN8237)],scaled lipid accumulation score,[3],≤ 0 (inactive)
same,scaled lipid accumulation score,[1],≤ 0 (inactive)
COc1cc(Nc2ncc3c(n2)-c2ccc(Cl)cc2C(c2c(F)cccc2OC)=NC3)ccc1C(=O)O [Alisertib],scaled lipid accumulation score,[4],≤ 0 (inactive)
same,scaled lipid accumulation score,[5],≤ 0 (inactive)
same,scaled lipid accumulation score,[6],≤ 0 (inactive)
same,scaled lipid accumulation score,[1],≤ 0 (inactive)
COc1cc(Nc2ncc(F)c(Nc3ccc4c(n3)N(COP(=O)(O)O)C(=O)C(C)(C)O4)n2)cc(OC)c1OC [Fostamatinib (R788)] [listing 2 of 2 here],scaled lipid accumulation score,[1],1.01 (active)
CCCC(CCC)C(=O)O[C@H]1C[C@H]2CC[C@@H](C1)[N+]2(C)C [Anisotropine methyl bromide],scaled lipid accumulation score,[1],0.296 (inactive)
OC[C@H]1O[C@H](O[C@H]2[C@H](O)[C@@H](O)C(O)O[C@@H]2CO)[C@H](O)[C@@H](O)[C@@H]1O (some centres undefined),scaled lipid accumulation score,[1],≤ 0 (inactive)
Nc1nc2c(ccc3ccccc32)s1,scaled lipid accumulation score,[1],≤ 0 (inactive)
CC1=C(C)C(=O)C(CCCCC#CCCCC#CCO)=C(C)C1=O [Docebenone],scaled lipid accumulation score,library stock concentration: 6.1 mM,≤ -0.006 (inactive)
CC1=C(C)C(=O)C(CCCCC#CCCCC#CCO)=C(C)C1=O,scaled lipid accumulation score,[1],0.105 (inactive)
same,scaled lipid accumulation score,library stock concentration: 15.3 mM,≤ -0.012 (inactive)
O=C(O)CCNc1cc(N2CCc3ccccc3CC2)nc(-c2cccnc2)n1,scaled lipid accumulation score,[4],≤ 0 (inactive)
same,scaled lipid accumulation score,[5],≤ 0 (inactive)
same,scaled lipid accumulation score,[6],≤ 0 (inactive)
same,scaled lipid accumulation score,[1],≤ 0 (inactive)
CC(C)(C)OC(=O)N[C@H]1CCCCC/C=C\[C@@H]2C[C@@]2(C(=O)NS(=O)(=O)C2CC2)NC(=O)[C@@H]2C[C@@H](OC(=O)N3Cc4cccc(F)c4C3)CN2C1=O [Danoprevir (ITMN-191)],scaled lipid accumulation score,[3],0.049 (inactive)
same,scaled lipid accumulation score,[1],≤ 0 (inactive)
CO[C@H]1C[C@@H]2CC[C@@H](C)[C@@](O)(O2)C(=O)C(=O)N2CCCC[C@H]2C(=O)O[C@H]([C@H](C)C[C@@H]2CC[C@@H](O)[C@H](OC)C2)CC(=O)[C@H](C)/C=C(\C)[C@@H](O)[C@@H](OC)C(=O)[C@H](C)C[C@H](C)/C=C/C=C/C=C/1C [Rapamycin],scaled lipid accumulation score,[4],≤ 0 (inactive)
same,scaled lipid accumulation score,[5],≤ 0 (inactive)
same,scaled lipid accumulation score,[2],≤ 0 (inactive)
same,scaled lipid accumulation score,[6],≤ 0 (inactive)
same,scaled lipid accumulation score,[3],≤ 0 (inactive)
same,scaled lipid accumulation score,[1],≤ 0 (inactive)
CO[C@H]1C[C@@H]2CC[C@@H](C)[C@@](O)(O2)C(=O)C(=O)N2CCCC[C@H]2C(=O)O[C@H]([C@H](C)C[C@@H]2CC[C@@H](O)[C@H](OC)C2)CC(=O)[C@H](C)/C=C(\C)[C@@H](O)[C@@H](OC)C(=O)[C@H](C)C[C@H](C)/C=C/C=C/C=C/1C [Rapamycin (Sirolimus)],scaled lipid accumulation score,[3],0.037 (inactive)
same,scaled lipid accumulation score,[1],≤ 0 (inactive)
O=C1NC(=O)c2c1c(-c1ccccc1)cc1[nH]c3ccc(O)cc3c21,scaled lipid accumulation score,[1],≤ -0.055 (inactive) and ≤ -0.001 (inactive)
OCCN1CCN(CCCN2c3ccccc3Sc3ccc(C(F)(F)F)cc32)CC1 [Fluphenazine dihydrochloride],scaled lipid accumulation score,,0.627 (inactive)
same,scaled lipid accumulation score,[1],≤ -0.07 (inactive)
OCCN1CCN(CCCN2c3ccccc3Sc3ccc(C(F)(F)F)cc32)CC1 [Fluphenazine hydrochloride],scaled lipid accumulation score,[1],0.407 (inactive)
OCCN1CCN(CCCN2c3ccccc3Sc3ccc(C(F)(F)F)cc32)CC1,scaled lipid accumulation score,[1],1.34 (active)
CC(C)(O)C1CCC(C)(C2C(O)CC3(C)C4CC(OC5OC(CO)C(O)C(O)C5O)C5C(C)(C)C(OC6OCC(O)C(O)C6O)CCC56CC46CCC23C)O1 (centres undefined) [Astragaloside A],scaled lipid accumulation score,[3],0.019 (inactive)
same,scaled lipid accumulation score,[1],≤ 0 (inactive)
